Experiment [1] can be described thus: ATG_ERE_CIS: Attagene CIS-FACTORIAL HepG2 Assay for Estrogen Response Element (ERE) (AID 2282940; active = hit-call score of the fitted dose curve at least 0.9, where 1 is the maximum; inactive = score below 0.9). The conditions noted are these: HepG2 ERE cis-reporter, Attagene RNA transcript; actives raise or lower the signal. In outline:
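Human liver cells (HepG2) bearing transiently transfected, promoter-regulated reporter units were exposed 24 h. Reporter mRNA induction was detected by capillary electrophoresis of labelled RT-PCR products and fitted bidirectionally to DMSO.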

Experiment [2] deals with Steroid hormone receptor ERR1 (Homo sapiens) (UniProt P11474). Put plainly: ATG_ERRa_TRANS: Attagene TRANS-FACTORIAL HepG2 Assay for human Estrogen-Related Receptor alpha (ERRa) (AID 2282971). Conditions: HepG2 Attagene TRANS reporter, ERRa transactivation. A digest of the protocol:
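Signal gain relative to DMSO for an ERRa-Gal4 chimeric receptor, read as reporter mRNA by RT-PCR/capillary electrophoresis. Human HepG2 liver cells, transient multiplex reporter transfection, 24 h chemical exposure.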

The nature of experiment [3]: CCTE_Harrill_HTTr_Viability_MCF7: CCTE's 6-hour Cell Viability Assessment for the High-Throughput Transcriptomics (HTTr) Platform, in MCF-7 cells cultured in DMEM + 10% fetal bovine serum, Harrill Lab (AID 2284010; active = hit-call score of the fitted dose curve at least 0.9, where 1 is the maximum; inactive = score below 0.9). In outline:
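PI exclusion, high-content imaging; 8-pt dilution series, 6 h exposure; bidirectional fit vs DMSO (neg. ctrl/baseline); gain of signal = loss of membrane integrity.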

Experiment [4] can be described thus: CCTE_Harrill_HTTr_Apoptosis_MCF7: CCTE's 6-hour Apoptosis Assessment for the High-Throughput Transcriptomics (HTTr) Platform, in MCF-7 cells cultured in DMEM + 10% fetal bovine serum, Harrill Lab (AID 2284011; active = hit-call score of the fitted dose curve at least 0.9, where 1 is the maximum; inactive = score below 0.9). A digest of the protocol: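 Apoptosis in MCF-7 cells grown in DMEM with 10% fetal bovine serum was scored after a six hour exposure by high content imaging of caspase-3/7 activation (CellEvent Caspase 3/7 Green), with DMSO serving as negative control and baseline.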

For experiment [5], the target named is Estrogen-related receptor gamma (Homo sapiens) (UniProt P62508). Put plainly: ATG_ERRg_TRANS: Attagene TRANS-FACTORIAL HepG2 Assay for human Estrogen-Related Receptor gamma (ERRg) (AID 2282977).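 Also: hits increase reporter signal over DMSO so potencies reflect activators.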 The conditions noted are these: HepG2 Attagene TRANS reporter, ERRg transactivation. A digest of the protocol:
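Readout: fluorescent reporter-mRNA fragments resolved by capillary electrophoresis after RT-PCR and HpaI cut. Cells: transiently transfected HepG2 carrying GAL4-UAS reporters driven by exogenous NR-Gal4 chimeras, dosed 24 h. Activity fitted upward relative to DMSO baseline.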

Experiment [6] has as its target Oxysterols receptor LXR-beta (Homo sapiens) (UniProt P55055). In words: ATG_LXRb_TRANS: Attagene TRANS-FACTORIAL HepG2 Assay for human Liver X Receptor beta (LXRb) (AID 2282981). Conditions: HepG2 Attagene TRANS GAL4-LXRb reporter, mRNA. In outline:
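After 24 h of chemical treatment, transfected HepG2 cells yield total RNA; reporter cDNA is PCR-amplified, FAM-labelled, HpaI-cut and run on capillary electrophoresis. Signal reflects chimeric LXRb-Gal4 activity on GAL4-UAS reporters.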

The target in experiment [7] is human Retinoic Acid Receptor beta (RARb), RARB (gene 5915) (UniProt P10826). Put plainly: ATG_RARb_TRANS: Attagene TRANS-FACTORIAL HepG2 Assay for human Retinoic Acid Receptor beta (AID 2283004). A digest of the protocol: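 Fluorescent capillary-electrophoresis detection of GAL4-UAS reporter mRNA defines the endpoint, with induction over DMSO-treated wells scored as activity. Transiently transfected human hepatoma HepG2 cells expressing exogenous NR–Gal4 proteins are exposed to test chemicals for 24 h.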
Sequence of human Retinoic Acid Receptor beta (RARb), RARB (gene 5915) (P10826 whole entry, looked up, the tested form may be a part): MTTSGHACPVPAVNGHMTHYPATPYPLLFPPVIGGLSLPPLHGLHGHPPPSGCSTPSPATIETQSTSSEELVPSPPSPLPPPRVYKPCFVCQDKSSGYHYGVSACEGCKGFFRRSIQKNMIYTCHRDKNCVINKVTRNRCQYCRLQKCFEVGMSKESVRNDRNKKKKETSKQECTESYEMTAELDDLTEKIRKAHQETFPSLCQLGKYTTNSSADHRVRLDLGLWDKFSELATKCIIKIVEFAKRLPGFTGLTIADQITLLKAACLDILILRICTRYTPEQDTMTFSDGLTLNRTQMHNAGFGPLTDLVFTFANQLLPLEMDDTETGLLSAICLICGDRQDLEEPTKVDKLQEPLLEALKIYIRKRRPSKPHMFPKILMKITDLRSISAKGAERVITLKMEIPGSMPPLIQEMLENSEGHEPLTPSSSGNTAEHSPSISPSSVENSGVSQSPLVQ

The target in experiment [8] is human Retinoic Acid Receptor gamma (RARg), RARG (gene 5916) (UniProt P13631). In words: ATG_RARg_TRANS: Attagene TRANS-FACTORIAL HepG2 Assay for human Retinoic Acid Receptor gamma (RARg) (AID 2283009). In outline: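 Readout: reporter transcript levels via RT-PCR, 6-FAM primer-extension labelling, HpaI digestion and capillary electrophoresis. Cells: HepG2 carrying transfected RARg-GAL4 chimera plus UAS reporter set. Dosing 24 h; DMSO negative control.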
Sequence of human Retinoic Acid Receptor gamma (RARg), RARG (gene 5916) (P13631 whole entry, looked up, the tested form may be a part): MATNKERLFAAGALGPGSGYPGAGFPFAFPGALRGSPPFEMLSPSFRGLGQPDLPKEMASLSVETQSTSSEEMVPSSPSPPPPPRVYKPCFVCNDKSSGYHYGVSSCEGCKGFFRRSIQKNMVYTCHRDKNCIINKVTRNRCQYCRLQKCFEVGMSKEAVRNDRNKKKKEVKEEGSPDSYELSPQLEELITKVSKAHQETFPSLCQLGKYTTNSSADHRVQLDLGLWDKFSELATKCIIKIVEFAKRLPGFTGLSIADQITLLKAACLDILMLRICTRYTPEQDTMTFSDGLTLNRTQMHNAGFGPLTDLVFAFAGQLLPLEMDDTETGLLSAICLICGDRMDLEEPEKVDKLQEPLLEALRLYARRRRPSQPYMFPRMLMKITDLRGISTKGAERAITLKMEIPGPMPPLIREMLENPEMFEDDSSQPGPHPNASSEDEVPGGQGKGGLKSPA

The target of experiment [9] is Estrogen receptor beta (Homo sapiens) (UniProt Q92731). Put plainly: OT_ER_ERbERb_1440: Odyssey Thera (OT) 24-hour HEK293T Protein-Complementation Assay for Estrogen Receptor-beta/-beta Homodimer (AID 2283380).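 Also: scored as signal increase over DMSO baseline for both agonists and antagonists.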 A digest of the protocol: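 Fluorescence increase, nuclear for agonists or whole-cell for antagonists, relative to DMSO vehicle, quantified by laser scanning cytometer after fixation and Draq5 staining. Readout from 24 h treatment of HEK293T cells carrying complementation-paired ER beta LBD (aa 310-547).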
Sequence of Estrogen receptor beta (Homo sapiens) (Q92731 whole entry, looked up, the tested form may be a part): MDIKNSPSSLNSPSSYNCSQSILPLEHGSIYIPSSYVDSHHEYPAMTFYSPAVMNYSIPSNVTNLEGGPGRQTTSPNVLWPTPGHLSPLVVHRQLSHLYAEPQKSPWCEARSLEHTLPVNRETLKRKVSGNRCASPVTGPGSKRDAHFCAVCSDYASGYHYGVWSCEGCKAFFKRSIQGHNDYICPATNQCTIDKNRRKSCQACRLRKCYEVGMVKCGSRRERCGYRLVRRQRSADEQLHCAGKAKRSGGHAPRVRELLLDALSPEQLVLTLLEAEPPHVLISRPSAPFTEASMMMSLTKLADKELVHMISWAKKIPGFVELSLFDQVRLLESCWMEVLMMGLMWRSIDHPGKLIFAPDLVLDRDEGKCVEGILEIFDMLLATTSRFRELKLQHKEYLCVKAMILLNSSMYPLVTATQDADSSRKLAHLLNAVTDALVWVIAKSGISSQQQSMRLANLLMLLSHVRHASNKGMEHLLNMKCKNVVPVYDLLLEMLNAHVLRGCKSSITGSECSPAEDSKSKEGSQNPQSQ

The target in experiment [10] is Peroxisome proliferator-activated receptor gamma (Homo sapiens) (UniProt P37231). Put plainly: OT_PPARg_PPARgSRC1_0480: Odyssey Thera (OT) 8-hour Protein-Complementation Assay for Peroxisome Proliferator-activated Receptor Gamma / SRC-1 Co-activator (AID 2283387).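 Also: nuclear to cytoplasmic split Venus YFP fluorescence ratio reporting PPARg SRC-1 interaction.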 In outline:
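HEK293T transiently transfected with PPARg and SRC-1 fused to Venus YFP fragments, compounds 8 h at 37C. Fixed, Draq5-stained cells imaged; nuclear/cytoplasmic 488 nm fluorescence ratio over at least 350 cells per image; gain fitted versus DMSO.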

Experiment [11] can be described thus: ACEA_AR_agonist_AUC_viability: ACEA Biosciences xCELLigence Real-Time Cell Analysis on Androgen Receptor Agonism for Viability (AID 2283775). A digest of the protocol:
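Viability endpoint from xCELLigence impedance in 22Rv1 prostate cells at 80 h. Eight-point series, 100 uM maximum final.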

A short description of experiment [12]: ACEA_AR_antagonist_AUC_viability: ACEA Biosciences xCELLigence Real-Time Cell Analysis on Androgen Receptor Antagonism for Viability (AID 2283776).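 Also: area under impedance growth curve at 80 h after dosing as viability; hits lower the growth signal relative to DMSO meaning cytotoxicity.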 A digest of the protocol:
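22Rv1 human prostate cancer cells were seeded on electrode plates, monitored overnight, then exposed to eight 1:4 dilutions from 100 uM final. Impedance-based growth kinetics at 80 h gave an AUC viability endpoint normalized to DMSO.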

Experiment [13] addresses Estrogen receptor beta (Homo sapiens) (UniProt Q92731). In words: OT_ER_ERbERb_0480: Odyssey Thera (OT) 8-hour HEK293T Protein-Complementation Assay for Estrogen Receptor-beta/-beta Homodimer (AID 2283357).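 Also: active means signal gain over DMSO baseline.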 In outline:
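ER-beta LBD homodimer PCA stably expressed in HEK293T; 8 h compound exposure, then formaldehyde fixation and Draq5 staining. Gain in nuclear/cytoplasmic fluorescence intensity versus DMSO vehicle, read on laser scanning cytometer.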

Experiment [14] addresses Retinoic acid receptor RXR-alpha (Homo sapiens) (UniProt P19793). In words: OT_NURR1_NURR1RXRa_1440: Odyssey Thera (OT) 24-hour HEK293T Protein Complementation Assay for Nurr1/retinoid X receptor (RXR) (AID 2283386). A digest of the protocol:
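Fluorescence PCA read-out; HEK293T; 24 h post-dose; bait/prey fused to reporter fragments; gain-of-signal fit vs DMSO negative control.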

Read-out in experiment [15]: Pselectin, SELP (gene 6403)
In words: BSK_4H_Pselectin: BioMAP Diversity Plus: 4H Assay for Pselectin Biomarker Activity (AID 2283026; active = hit-call score of the fitted dose curve at least 0.9, where 1 is the maximum; inactive = score below 0.9). Conditions: primary human endothelial cells (HUVEC); actives raise or lower the signal. In outline:
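HUVEC, 24 h chemical exposure; P-selectin read by ELISA. Bidirectional curve fit vs DMSO baseline; gain or loss of signal scored.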

Read-out in experiment [16]: serum amyloid A (SAA), SAA1 (gene 6288)
In words: BSK_CASM3C_SAA: BioMAP Diversity Plus: CASM3C Assay for serum amyloid A (SAA) Biomarker Activity (AID 2283049; active = hit-call score of the fitted dose curve at least 0.9, where 1 is the maximum; inactive = score below 0.9;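 also: SAA protein level quantified by ELISA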). The conditions noted are these: primary human coronary artery smooth muscle cells; actives raise or lower the signal.

Read-out in experiment [17]: Interferon-gamma inducible Protein 10 (IP10), CXCL10 (gene 3627)
In words: BSK_hDFCGF_IP10: BioMAP Diversity Plus: hDFCGF Assay for Interferon-gamma inducible Protein 10 (IP10) Biomarker Activity (AID 2283053; active = hit-call score of the fitted dose curve at least 0.9, where 1 is the maximum; inactive = score below 0.9). The conditions noted are these: primary human foreskin fibroblasts; actives raise or lower the signal. In outline:
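ELISA read-out of IP-10 (CXCL10) from primary human skin fibroblasts, 24 h after compound addition. Gain or loss of signal versus DMSO baseline, bidirectional curve fitting.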

Read-out in experiment [18]: Vascular cell adhesion molecule 1 (VCAM1), VCAM1 (gene 7412)
In words: BSK_CASM3C_VCAM1: BioMAP Diversity Plus: CASM3C Assay for Vascular cell adhesion molecule 1 (VCAM1) Biomarker Activity (AID 2283055; active = hit-call score of the fitted dose curve at least 0.9, where 1 is the maximum; inactive = score below 0.9;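 also: VCAM-1 protein level quantified by ELISA on the cells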). The conditions noted are these: primary human coronary artery smooth muscle cells; actives raise or lower the signal.

Read-out in experiment [19]: Macrophage colony-stimulating factor (MCSF), CSF1 (gene 1435)
In words: BSK_hDFCGF_MCSF: BioMAP Diversity Plus: hDFCGF Assay for Macrophage colony-stimulating factor (MCSF) Biomarker Activity (AID 2283060; active = hit-call score of the fitted dose curve at least 0.9, where 1 is the maximum; inactive = score below 0.9). Conditions: AC50: primary human foreskin fibroblasts, actives raise or lower the signal unless noted; outcome: primary human foreskin fibroblasts, actives raise or lower the signal unless noted. A digest of the protocol: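 fibroblasts (human foreskin, primary), 24 h post-dose; M-CSF by ELISA; bidirectional fit, DMSO = baseline.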

Among the data in PubChem BioAssay (EPA / NIEHS) are AC50 and outcome values, retold here.

Records with an inconclusive call do not appear. The source made the active and inactive calls. The calls were made as follows, unless noted: active = hit-call score of the fitted dose curve at least 0.9, where 1 is the maximum; inconclusive = response in the unintended direction; inactive = score below 0.9.

Sequence of Steroid hormone receptor ERR1 (Homo sapiens) (P11474 whole entry, looked up, the tested form may be a part): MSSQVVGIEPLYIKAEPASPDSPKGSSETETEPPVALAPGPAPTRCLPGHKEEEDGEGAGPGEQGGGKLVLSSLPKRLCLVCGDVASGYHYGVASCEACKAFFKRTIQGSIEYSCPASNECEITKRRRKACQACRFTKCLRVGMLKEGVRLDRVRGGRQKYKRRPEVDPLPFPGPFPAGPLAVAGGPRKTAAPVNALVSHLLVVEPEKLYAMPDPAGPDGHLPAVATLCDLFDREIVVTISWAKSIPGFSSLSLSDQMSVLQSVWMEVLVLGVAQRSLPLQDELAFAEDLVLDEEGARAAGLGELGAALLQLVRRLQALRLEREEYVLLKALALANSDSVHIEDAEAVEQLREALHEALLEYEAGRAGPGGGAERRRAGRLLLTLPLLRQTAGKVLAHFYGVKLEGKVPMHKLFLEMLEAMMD
Sequence of Estrogen-related receptor gamma (Homo sapiens) (P62508 whole entry, looked up, the tested form may be a part): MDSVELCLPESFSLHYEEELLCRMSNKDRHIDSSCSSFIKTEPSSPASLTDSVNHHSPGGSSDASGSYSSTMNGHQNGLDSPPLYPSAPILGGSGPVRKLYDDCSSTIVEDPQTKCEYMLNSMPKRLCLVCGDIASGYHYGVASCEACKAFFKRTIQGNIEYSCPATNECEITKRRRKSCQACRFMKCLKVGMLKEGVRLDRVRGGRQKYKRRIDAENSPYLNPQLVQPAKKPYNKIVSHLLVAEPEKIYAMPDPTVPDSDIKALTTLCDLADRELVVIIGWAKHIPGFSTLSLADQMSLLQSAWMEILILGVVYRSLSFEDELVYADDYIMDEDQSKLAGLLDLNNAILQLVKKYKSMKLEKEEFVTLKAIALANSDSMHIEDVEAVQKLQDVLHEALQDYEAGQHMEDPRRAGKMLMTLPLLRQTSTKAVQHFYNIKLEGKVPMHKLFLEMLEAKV
Sequence of Peroxisome proliferator-activated receptor gamma (Homo sapiens) (P37231 whole entry, looked up, the tested form may be a part): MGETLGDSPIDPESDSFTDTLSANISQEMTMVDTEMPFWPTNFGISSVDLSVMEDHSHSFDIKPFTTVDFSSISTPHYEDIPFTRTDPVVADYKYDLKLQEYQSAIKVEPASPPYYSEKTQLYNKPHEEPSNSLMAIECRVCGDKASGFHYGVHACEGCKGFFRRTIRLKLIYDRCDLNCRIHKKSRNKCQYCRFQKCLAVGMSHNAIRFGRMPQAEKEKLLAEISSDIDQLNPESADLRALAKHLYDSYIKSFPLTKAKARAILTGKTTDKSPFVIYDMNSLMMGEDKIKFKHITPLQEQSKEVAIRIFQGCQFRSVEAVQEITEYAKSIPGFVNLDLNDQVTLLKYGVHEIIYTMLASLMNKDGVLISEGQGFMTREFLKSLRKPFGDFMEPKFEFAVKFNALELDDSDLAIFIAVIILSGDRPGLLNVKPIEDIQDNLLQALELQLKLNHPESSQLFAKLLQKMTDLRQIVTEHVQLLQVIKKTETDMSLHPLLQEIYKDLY
Sequence of Oxysterols receptor LXR-beta (Homo sapiens) (P55055 whole entry, looked up, the tested form may be a part): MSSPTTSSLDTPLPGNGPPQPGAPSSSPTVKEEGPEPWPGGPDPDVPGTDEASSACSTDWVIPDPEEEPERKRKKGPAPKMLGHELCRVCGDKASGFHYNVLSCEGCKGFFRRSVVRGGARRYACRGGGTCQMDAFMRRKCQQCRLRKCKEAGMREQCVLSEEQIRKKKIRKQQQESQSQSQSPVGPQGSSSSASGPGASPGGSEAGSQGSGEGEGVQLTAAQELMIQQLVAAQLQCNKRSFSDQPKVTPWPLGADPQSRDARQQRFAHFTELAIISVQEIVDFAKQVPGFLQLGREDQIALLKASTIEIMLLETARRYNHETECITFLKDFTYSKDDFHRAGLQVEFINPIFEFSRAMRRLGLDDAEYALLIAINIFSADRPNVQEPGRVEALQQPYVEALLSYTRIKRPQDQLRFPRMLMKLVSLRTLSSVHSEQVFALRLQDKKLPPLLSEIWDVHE
Sequence of Retinoic acid receptor RXR-alpha (Homo sapiens) (P19793 whole entry, looked up, the tested form may be a part): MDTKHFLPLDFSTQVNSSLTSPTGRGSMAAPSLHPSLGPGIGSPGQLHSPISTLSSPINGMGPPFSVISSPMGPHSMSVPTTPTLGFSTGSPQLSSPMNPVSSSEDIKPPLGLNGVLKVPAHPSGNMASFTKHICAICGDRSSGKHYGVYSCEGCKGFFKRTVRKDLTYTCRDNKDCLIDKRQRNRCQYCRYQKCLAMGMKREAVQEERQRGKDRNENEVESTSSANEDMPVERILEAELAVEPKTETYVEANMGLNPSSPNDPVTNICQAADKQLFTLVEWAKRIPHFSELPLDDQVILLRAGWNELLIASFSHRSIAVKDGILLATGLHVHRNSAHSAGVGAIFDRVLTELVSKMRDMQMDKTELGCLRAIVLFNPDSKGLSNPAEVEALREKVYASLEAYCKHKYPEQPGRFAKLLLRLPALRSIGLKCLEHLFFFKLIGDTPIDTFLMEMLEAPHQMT

For `NC(N)=Nc1nc(CSCCC(N)=NS(N)(=O)=O)cs1`, the concentration at half-maximal activity (AC50) in experiment [1] was 26.1 µM (active). Also, the call in experiment [2], in experiment [3] and in [4] was inactive.
With `O=C(O)c1nc(Cl)c(Cl)c(Cl)c1Cl`, the result in [5] and in experiment [6] was inactive.
Consider `CCCCCCC1CCC(=O)O1` (stereo not given), for which the outcome in experiment [1], in experiment [2], in experiment [6], in [7], in [8] and in experiment [9] was inactive. The compound was classed as inactive in experiment [10], in experiment [11] and in [12].
In the case of `O=C(c1ccccc1)c1ccccc1O`, the compound was classed as inactive in [2], in experiment [5], in experiment [9], in experiment [10], in [11] and in [12]. In addition, the AC50 in experiment [13] was 50 µM (active).
As for `CCC(=O)OCc1ccc(OC)cc1`, the compound was classed as inactive in [8].
`CCCCCCCC#N`: the call in experiment [2], in [6] and in [8] was inactive.
With `CCOC(=O)CC(=O)OCC`, the compound was classed as inactive in experiment [8], in experiment [14], in experiment [11], in experiment [3] and in experiment [4].
Take `CCCCC(CC)COC(=O)CS` (stereo not given): the result in experiment [2] and in experiment [5] was inactive. For the same compound, the AC50 in experiment [14] was 16 µM (active).
Turning to `C=C1CC[C@H]2C[C@@H]1C2(C)C`, the result in [1], in experiment [7], in [13], in experiment [9], in [10] and in experiment [11] was inactive. Moreover, in experiment [12], the compound was called inactive.
Consider `CCc1cc(C(N)=S)ccn1`, for which the outcome in experiment [3] and in experiment [4] was inactive.
`Brc1ccc(Oc2ccc(Br)cc2)cc1`: the outcome in [3] and in experiment [4] was inactive.
On to `Cc1cc(-n2nc3ccc(Cl)cc3n2)c(O)c(C(C)(C)C)c1`, for which the result in [5], in [7], in [15], in experiment [16], in experiment [17] and in experiment [18] was inactive. In addition, the outcome in experiment [19] was inactive.
In the case of `CCC(C)C1N=C(C)C(C)S1` (stereo not given), the compound was called inactive in experiment [2], in experiment [5] and in experiment [6].
